# Key:
# Assay in all cases: DAPPL (digital affinity profiling via proximity ligation, sequencing); 10 mM Tris-HCl pH 7.5, 50 mM NaCl, 1 mM DTT, 4% glycerol, room temperature, 30 min; GST-TFs on glutathione beads, 16-mer random dsDNA library, 0.1% formaldehyde crosslink after washing; high values mean tight binding
# FEV = target: T1, FEV (Homo sapiens, UniProt Q99581 1-238); conditions: protein: recombinant; tags: N-terminal GST; dsDNA, one strand shown
# T1 sequence: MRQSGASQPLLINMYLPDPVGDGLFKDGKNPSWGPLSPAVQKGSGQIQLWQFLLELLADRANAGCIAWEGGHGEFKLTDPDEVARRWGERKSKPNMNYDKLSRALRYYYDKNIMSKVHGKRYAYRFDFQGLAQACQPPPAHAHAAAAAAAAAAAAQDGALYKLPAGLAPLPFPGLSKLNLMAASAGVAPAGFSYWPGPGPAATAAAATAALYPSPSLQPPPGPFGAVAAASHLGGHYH
# How it was run: (§1)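 Binding signal is each hexamer's read frequency for a factor divided by its frequency in the tag-only sample. The factors were GST-fused human transcription factors from yeast, captured on glutathione beads, DNA-barcoded and pooled with that sample. Pools were incubated with 200 nmole of a random double-stranded 16-mer DNA library in Tris/NaCl/DTT/glycerol buffer at room temperature for 30 min, then washed, crosslinked with 0.1% formaldehyde, proximity-ligated with BsaI/T4 ligase (1 h, 37 °C), PCR-amplified and sequenced on an Illumina NextSeq500.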
# ETV5 = ETV5 (Homo sapiens, UniProt P41161 1-510); conditions: protein: recombinant; tags: N-terminal GST; dsDNA, one strand shown
# Chain of ETV5 (P41161 whole entry): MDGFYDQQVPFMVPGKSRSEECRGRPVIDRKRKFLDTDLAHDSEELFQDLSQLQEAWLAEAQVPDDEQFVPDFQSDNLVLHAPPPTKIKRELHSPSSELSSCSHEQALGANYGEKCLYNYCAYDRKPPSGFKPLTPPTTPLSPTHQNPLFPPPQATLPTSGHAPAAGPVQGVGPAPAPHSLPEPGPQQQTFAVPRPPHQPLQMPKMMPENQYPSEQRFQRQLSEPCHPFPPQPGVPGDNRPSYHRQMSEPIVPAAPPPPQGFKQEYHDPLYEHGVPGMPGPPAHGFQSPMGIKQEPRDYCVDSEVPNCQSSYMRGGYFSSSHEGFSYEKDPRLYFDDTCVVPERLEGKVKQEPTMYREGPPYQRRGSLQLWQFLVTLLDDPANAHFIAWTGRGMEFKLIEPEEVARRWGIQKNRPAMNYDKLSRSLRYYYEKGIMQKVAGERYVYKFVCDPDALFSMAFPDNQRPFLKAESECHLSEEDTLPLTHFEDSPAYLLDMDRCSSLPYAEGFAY
# How it was run: as §1
# HSF1 = HSF1 (Homo sapiens, UniProt Q00613 1-529); conditions: protein: recombinant; tags: N-terminal GST; chain copies: 3; dsDNA, one strand shown
# Chain of HSF1 (Q00613 whole entry): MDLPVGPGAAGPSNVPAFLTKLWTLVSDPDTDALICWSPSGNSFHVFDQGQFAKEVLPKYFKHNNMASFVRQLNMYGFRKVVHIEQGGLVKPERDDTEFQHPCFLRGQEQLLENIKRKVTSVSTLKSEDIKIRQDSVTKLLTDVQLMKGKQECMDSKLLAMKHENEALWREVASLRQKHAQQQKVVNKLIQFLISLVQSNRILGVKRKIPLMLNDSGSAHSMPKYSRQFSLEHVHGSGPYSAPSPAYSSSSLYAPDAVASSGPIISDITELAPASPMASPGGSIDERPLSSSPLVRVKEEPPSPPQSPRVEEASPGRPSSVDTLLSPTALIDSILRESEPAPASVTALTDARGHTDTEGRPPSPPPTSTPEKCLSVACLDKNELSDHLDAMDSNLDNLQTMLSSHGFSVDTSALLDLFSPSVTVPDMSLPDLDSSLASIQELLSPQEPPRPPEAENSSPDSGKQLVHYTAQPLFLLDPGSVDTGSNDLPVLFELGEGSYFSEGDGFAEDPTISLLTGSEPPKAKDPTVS
# How it was run: as §1
# SPIC = target: T2, SPIC (Homo sapiens, UniProt Q8N5J4 1-248); conditions: protein: recombinant; tags: N-terminal GST; dsDNA, one strand shown
# T2 sequence: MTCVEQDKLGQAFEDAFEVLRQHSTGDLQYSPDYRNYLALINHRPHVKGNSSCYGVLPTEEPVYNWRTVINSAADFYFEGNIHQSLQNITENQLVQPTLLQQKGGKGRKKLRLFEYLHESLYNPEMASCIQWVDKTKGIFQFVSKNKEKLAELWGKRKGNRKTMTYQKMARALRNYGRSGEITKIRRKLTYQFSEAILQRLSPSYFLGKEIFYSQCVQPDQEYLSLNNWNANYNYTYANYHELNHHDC
# How it was run: as §1
# ELF4 = ELF4 (Homo sapiens, UniProt Q99607 1-663); conditions: protein: recombinant; tags: N-terminal GST; dsDNA, one strand shown
# Chain of ELF4 (Q99607 whole entry): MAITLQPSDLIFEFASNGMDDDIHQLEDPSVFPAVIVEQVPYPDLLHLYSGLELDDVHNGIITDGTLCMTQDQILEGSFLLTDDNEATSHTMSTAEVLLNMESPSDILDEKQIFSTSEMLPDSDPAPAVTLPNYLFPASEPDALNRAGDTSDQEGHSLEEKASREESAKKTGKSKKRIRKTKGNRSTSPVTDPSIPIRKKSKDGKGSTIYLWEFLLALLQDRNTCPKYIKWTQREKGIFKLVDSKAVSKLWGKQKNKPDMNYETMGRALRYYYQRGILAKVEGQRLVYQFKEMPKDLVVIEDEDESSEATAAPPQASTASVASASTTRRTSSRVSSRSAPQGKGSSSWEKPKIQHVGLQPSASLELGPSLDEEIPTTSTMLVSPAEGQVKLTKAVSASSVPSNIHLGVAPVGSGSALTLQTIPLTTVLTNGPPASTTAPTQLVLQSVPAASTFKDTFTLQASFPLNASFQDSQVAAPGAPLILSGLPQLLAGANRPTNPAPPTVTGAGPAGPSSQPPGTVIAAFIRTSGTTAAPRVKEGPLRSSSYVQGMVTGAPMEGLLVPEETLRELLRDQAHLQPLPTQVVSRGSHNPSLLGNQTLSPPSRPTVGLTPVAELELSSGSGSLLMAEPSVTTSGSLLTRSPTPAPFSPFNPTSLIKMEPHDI
# How it was run: as §1
# ELK4 = target: T3, ELK4 (Homo sapiens, UniProt P28324-2 1-405); conditions: protein: recombinant; tags: N-terminal GST; dsDNA, one strand shown
# T3 sequence: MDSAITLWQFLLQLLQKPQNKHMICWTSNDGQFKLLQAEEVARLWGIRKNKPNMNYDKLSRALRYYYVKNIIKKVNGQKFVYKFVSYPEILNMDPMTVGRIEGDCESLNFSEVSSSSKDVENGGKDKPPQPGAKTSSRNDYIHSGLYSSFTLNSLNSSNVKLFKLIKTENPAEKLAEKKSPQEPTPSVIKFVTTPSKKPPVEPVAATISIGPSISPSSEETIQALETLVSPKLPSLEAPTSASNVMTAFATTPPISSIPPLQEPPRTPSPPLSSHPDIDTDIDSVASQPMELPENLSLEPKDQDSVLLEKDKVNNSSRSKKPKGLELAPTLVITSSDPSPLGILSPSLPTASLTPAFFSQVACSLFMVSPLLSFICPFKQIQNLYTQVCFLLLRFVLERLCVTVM
# How it was run: as §1
# ETV2 = target: T4, ETV2 (Homo sapiens, UniProt O00321 1-342); conditions: protein: recombinant; tags: N-terminal GST; dsDNA, one strand shown
# T4 sequence: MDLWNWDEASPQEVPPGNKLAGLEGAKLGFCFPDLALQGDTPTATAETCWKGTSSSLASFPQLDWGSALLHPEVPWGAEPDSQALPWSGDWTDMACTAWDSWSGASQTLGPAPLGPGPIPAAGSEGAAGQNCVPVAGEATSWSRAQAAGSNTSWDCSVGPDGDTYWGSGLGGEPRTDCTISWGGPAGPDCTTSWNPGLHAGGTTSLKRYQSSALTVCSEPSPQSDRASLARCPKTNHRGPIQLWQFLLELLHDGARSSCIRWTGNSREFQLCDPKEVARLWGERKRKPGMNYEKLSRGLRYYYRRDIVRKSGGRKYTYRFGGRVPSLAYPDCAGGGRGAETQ
# How it was run: as §1
# ELF3 = target: T5, ELF3 (Homo sapiens, UniProt P78545 1-371); conditions: protein: recombinant; tags: N-terminal GST; dsDNA, one strand shown
# T5 sequence: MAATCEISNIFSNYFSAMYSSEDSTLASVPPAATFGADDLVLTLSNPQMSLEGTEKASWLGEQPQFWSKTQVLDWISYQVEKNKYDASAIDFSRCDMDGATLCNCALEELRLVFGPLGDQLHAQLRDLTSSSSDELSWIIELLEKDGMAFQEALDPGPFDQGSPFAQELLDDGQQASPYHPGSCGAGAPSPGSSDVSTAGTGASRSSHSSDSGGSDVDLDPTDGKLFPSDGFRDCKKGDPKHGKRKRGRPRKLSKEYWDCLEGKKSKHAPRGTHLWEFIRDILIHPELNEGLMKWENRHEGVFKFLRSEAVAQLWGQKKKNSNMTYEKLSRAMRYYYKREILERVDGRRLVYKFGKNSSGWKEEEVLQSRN
# How it was run: as §1
# CRX = CRX (Homo sapiens, UniProt O43186 1-299); conditions: protein: recombinant; tags: N-terminal GST; dsDNA, one strand shown
# Chain of CRX (O43186 whole entry): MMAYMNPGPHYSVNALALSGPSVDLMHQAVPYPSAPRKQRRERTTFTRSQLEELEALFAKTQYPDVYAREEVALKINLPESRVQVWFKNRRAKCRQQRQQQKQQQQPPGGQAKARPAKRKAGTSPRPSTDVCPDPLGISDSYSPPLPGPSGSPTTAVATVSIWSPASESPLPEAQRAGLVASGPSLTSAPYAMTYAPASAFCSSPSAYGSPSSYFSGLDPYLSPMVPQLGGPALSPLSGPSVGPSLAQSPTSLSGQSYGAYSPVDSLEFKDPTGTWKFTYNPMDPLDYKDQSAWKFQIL
# How it was run: as §1
# ETV1 = ETV1 (Homo sapiens, UniProt P50549 1-477); conditions: protein: recombinant; tags: N-terminal GST; dsDNA, one strand shown
# Chain of ETV1 (P50549 whole entry): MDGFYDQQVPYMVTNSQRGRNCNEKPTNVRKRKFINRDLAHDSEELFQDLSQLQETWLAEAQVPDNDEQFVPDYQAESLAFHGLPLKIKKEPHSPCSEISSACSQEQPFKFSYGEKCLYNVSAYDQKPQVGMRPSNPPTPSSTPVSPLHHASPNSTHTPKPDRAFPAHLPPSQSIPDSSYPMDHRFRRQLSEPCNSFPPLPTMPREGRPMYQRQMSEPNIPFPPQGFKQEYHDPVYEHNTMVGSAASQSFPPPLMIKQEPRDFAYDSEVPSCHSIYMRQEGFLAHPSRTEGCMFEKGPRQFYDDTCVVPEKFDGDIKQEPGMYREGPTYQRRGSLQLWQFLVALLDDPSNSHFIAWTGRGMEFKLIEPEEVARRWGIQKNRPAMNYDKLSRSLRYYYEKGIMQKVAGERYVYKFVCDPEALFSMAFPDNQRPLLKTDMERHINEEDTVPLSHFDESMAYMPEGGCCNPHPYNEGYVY
# How it was run: as §1
# ERF = target: T6, ERF (Homo sapiens, UniProt P50548 1-548); conditions: protein: recombinant; tags: N-terminal GST; dsDNA, one strand shown
# T6 sequence: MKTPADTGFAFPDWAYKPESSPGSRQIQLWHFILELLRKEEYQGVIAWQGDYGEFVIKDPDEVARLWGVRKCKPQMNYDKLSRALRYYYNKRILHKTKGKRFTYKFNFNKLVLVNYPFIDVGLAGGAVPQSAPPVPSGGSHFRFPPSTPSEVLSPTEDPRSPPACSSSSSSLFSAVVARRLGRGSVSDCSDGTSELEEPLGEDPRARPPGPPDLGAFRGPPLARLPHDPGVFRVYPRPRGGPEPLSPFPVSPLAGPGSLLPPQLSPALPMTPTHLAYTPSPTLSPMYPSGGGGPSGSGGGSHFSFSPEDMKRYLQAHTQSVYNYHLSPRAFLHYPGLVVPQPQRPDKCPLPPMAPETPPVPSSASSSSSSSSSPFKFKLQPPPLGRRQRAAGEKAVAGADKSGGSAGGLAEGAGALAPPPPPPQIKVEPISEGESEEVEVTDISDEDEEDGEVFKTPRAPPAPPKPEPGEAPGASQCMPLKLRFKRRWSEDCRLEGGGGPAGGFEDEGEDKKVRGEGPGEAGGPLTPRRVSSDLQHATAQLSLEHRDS
# How it was run: as §1
# ETV3L = target: T7, ETV3L (Homo sapiens, UniProt Q6ZN32 1-361); conditions: protein: recombinant; tags: N-terminal GST; dsDNA, one strand shown
# T7 sequence: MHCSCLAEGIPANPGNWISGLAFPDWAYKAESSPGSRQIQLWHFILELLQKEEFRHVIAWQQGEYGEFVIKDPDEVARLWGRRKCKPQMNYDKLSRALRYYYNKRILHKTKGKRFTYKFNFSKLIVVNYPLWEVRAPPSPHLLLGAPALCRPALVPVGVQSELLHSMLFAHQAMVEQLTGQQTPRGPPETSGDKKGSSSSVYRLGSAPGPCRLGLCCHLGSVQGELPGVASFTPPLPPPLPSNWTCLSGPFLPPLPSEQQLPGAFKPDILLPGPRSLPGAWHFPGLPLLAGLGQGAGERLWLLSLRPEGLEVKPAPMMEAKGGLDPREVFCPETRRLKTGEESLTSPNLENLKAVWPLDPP
# How it was run: as §1
# ETS2 = target: T8, ETS2 (Homo sapiens, UniProt P15036 1-469); conditions: protein: recombinant; tags: N-terminal GST; dsDNA, one strand shown
# T8 sequence: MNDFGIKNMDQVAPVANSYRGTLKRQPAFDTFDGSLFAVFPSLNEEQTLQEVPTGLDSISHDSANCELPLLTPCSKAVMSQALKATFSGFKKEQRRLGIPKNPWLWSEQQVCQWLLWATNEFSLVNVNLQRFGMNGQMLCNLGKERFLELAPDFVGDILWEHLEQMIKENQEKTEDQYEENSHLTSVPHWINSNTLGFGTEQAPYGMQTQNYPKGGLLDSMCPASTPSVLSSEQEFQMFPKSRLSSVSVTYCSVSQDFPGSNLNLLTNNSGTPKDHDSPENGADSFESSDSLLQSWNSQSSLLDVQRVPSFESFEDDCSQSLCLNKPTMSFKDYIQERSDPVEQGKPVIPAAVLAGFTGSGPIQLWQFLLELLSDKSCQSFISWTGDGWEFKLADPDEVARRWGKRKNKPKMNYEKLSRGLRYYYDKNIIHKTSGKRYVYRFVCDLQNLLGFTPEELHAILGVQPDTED
# How it was run: as §1
# SPDEF = target: T9, SPDEF (Homo sapiens, UniProt O95238 1-335); conditions: protein: recombinant; tags: N-terminal GST; dsDNA, one strand shown
# T9 sequence: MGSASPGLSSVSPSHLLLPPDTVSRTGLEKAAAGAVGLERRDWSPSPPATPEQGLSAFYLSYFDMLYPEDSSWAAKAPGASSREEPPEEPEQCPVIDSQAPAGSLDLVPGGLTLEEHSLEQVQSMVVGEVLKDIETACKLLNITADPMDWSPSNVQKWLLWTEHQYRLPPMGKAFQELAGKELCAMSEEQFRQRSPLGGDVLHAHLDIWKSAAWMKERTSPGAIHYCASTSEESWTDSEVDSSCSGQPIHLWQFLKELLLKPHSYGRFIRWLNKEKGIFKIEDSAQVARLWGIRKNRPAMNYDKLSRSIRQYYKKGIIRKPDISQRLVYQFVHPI
# How it was run: as §1
# ETV7 = target: T10, ETV7 (Homo sapiens, UniProt Q9Y603 1-341); conditions: protein: recombinant; tags: N-terminal GST; dsDNA, one strand shown
# T10 sequence: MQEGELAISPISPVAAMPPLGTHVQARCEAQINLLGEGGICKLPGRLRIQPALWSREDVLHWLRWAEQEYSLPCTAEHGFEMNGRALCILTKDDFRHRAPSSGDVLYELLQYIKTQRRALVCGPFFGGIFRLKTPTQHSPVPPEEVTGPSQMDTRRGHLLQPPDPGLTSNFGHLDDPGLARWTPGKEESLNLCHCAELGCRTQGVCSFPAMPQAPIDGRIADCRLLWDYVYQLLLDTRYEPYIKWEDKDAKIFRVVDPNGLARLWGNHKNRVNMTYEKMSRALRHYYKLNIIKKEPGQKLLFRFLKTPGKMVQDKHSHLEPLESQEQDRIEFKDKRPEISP
# How it was run: as §1
# ELF5 = target: T11, ELF5 (Homo sapiens, UniProt Q9UKW6-2 1-255); conditions: protein: recombinant; tags: N-terminal GST; dsDNA, one strand shown
# T11 sequence: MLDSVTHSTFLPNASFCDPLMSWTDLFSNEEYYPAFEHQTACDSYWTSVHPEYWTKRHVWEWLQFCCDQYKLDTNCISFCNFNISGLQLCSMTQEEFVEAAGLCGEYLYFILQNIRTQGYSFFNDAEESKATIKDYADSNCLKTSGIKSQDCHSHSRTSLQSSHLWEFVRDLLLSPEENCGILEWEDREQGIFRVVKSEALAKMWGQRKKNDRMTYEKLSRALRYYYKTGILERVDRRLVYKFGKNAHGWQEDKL
# How it was run: as §1
# ETV3 = target: T12, ETV3 (Homo sapiens, UniProt P41162-2 1-143); conditions: protein: recombinant; tags: N-terminal GST; dsDNA, one strand shown
# T12 sequence: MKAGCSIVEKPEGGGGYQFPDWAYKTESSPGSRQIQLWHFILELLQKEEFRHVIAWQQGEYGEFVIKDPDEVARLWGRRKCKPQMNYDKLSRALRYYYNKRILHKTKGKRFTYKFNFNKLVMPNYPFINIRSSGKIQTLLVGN
# How it was run: as §1
# ETV6 = ETV6 (Homo sapiens, UniProt P41212 1-452); conditions: protein: recombinant; tags: N-terminal GST; dsDNA, one strand shown
# Chain of ETV6 (P41212 whole entry): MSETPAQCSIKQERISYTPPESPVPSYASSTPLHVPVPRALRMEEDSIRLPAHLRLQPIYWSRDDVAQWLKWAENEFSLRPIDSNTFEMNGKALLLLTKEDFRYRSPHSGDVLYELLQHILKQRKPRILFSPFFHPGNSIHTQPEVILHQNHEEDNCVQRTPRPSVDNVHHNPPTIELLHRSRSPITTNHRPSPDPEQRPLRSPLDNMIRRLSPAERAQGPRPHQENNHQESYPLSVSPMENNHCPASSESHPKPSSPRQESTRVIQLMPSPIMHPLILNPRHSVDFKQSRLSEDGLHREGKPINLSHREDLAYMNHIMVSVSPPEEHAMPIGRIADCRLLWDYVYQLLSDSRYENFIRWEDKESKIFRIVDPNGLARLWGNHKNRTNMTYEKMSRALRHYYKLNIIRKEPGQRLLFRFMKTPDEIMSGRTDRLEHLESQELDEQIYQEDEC
# How it was run: as §1
sequence,measurement,setting,value
TTCTGC,binding signal,FEV,"1.39 fold enrichment (6-mer frequency, TF over GST control)"
same,binding signal,ETV5,"1.46 fold enrichment (6-mer frequency, TF over GST control)"
same,binding signal,HSF1,"1.57 fold enrichment (6-mer frequency, TF over GST control)"
same,binding signal,SPIC,"1.37 fold enrichment (6-mer frequency, TF over GST control)"
same,binding signal,ELF4,"1.52 fold enrichment (6-mer frequency, TF over GST control)"
same,binding signal,ELK4,"1.65 fold enrichment (6-mer frequency, TF over GST control)"
same,binding signal,ETV2,"1.26 fold enrichment (6-mer frequency, TF over GST control)"
same,binding signal,ELF3,"1.54 fold enrichment (6-mer frequency, TF over GST control)"
same,binding signal,CRX,"1.36 fold enrichment (6-mer frequency, TF over GST control)"
same,binding signal,ETV1,"1.45 fold enrichment (6-mer frequency, TF over GST control)"
same,binding signal,ERF,"1.55 fold enrichment (6-mer frequency, TF over GST control)"
same,binding signal,ETV3L,"1.4 fold enrichment (6-mer frequency, TF over GST control)"
same,binding signal,ETS2,"1.33 fold enrichment (6-mer frequency, TF over GST control)"
same,binding signal,SPDEF,"1.38 fold enrichment (6-mer frequency, TF over GST control)"
same,binding signal,ETV7,"1.43 fold enrichment (6-mer frequency, TF over GST control)"
same,binding signal,ELF5,"1.38 fold enrichment (6-mer frequency, TF over GST control)"
same,binding signal,ETV3,"1.33 fold enrichment (6-mer frequency, TF over GST control)"
same,binding signal,ETV6,"1.47 fold enrichment (6-mer frequency, TF over GST control)"
